Out of some 3,600 compounds screened, about 900 (25%) were called active. How the calls were made is not given here. Only a sample is shown. Results with a measured potency or affinity are listed apart.
Biological target: Protein Tat (Human immunodeficiency virus type 1 group M subtype B (isolate HXB2)) (UniProt P04608)
Test: HIV-1 Tat–TAR interaction blockers – biochemical, fluorescence polarization, FAM-labeled TAR RNA, counter-screen for Vif-APOBEC3G degradation inhibitor project, dose response (AID 1117361)
Details: Tat-TAR RNA binding; series mostly up to 100 µM

Row | SMILES | outcome
1 | CCOC(=O)c1ccccc1NC(=O)CSc1nccn1C | inactive
2 | O=[N+]([O-])c1ccc(N2CCN(c3ccc(Cl)nn3)CC2)c(Cl)c1 | inactive
3 | CCc1ccc(C(=O)Nc2cccnc2Oc2ccc(Cl)cc2)cc1 | inactive
4 | CC1=CC(C)(C)Nc2ccc(OC(=O)c3cccnc3)cc21 | inactive
5 | Cc1cc(C)cc(OCC(=O)NNC(=O)CN2C(=O)c3ccccc3C2=O)c1 | inactive
6 | Cc1ccc(C(=O)NNS(=O)(=O)c2ccccc2[N+](=O)[O-])cc1 | inactive
7 | O=C(Nc1ccccc1[N+](=O)[O-])C1C(c2ccccc2)=C1c1ccccc1 | inactive
8 | O=C(COc1cccc2cccnc12)N1CCc2ccccc2C1 | inactive
9 | O=C(NN=C1CCCCCC1)c1cccnc1 | inactive
10 | Cc1cc(C)n(CC(=O)NNC(=O)c2ccc(NC(=O)CC#N)cc2)n1 | inactive
11 | CN(CCOCCOc1ccc2ccccc2c1)Cc1ccccc1 | inactive
12 | Cc1c(C(=O)Nc2ccncc2)oc2c1C(=O)CC(C)(C)C2 | inactive
13 | CC(C(=O)Nc1ccc(F)c(F)c1F)N1CCCCCC1 (stereo not given) | inactive
14 | CCOC(=O)/C(C#N)=C/c1c(OCC)n(CC)c2ccccc12 | inactive
15 | COC1=CC(=O)c2c(ccc3ncnc(N)c23)C1=O | inactive
16 | CCOC(=O)c1cc(-c2ccccc2)n(CC(=O)O)c1C | inactive
17 | CC(C)n1c(CCC(=O)O)ccc1-c1ccccc1 | inactive
18 | Cc1c(CN2CCC(CO)(Cc3cccc(C(F)(F)F)c3)CC2)c2ccccc2n1C | inactive
19 | CCOc1ccc(-n2cnnn2)cc1S(=O)(=O)NCCc1ccc(OC)c(OC)c1 | inactive
20 | O=C(CSc1nccc(=O)[nH]1)Nc1ccc2c(c1)OCCO2 | inactive
21 | Cc1nc(NC(=O)CN2CCOCC2)sc1-c1ccccc1 | inactive
22 | C=CCn1c(N2CCCCCC2)nc2c1c(=O)[nH]c(=O)n2C | inactive

Row | SMILES | outcome
23 | Cc1ccc2[nH]c(=O)c(C3C(C#N)=C(N)Oc4c3ccc3cccnc43)cc2c1 (stereo not given) | inactive
24 | CC(=O)OC(C)C1C2=C(C(=O)CC1(C)O)C(=O)c1c(ccc(-c3ccc4c(c3O)C(=O)C3=C(C4=O)C(C(C)OC(C)=O)C(C)(O)CC3=O)c1O)C2=O (stereo not given) | inactive
25 | CCNC(=O)C1CC(=O)N(Cc2ccc(F)cc2)C(=Nc2ccc(OC)cc2)S1 (stereo not given) | inactive
26 | N#C/C(C(=O)N1CCOCC1)=C1/SC(Cc2ccccc2)C(=O)N1c1ccccc1 (stereo not given) | inactive
27 | CCc1ccc(N/C(SCc2cccc(F)c2)=C(/C#N)C(=O)NCc2ccco2)cc1 | inactive
28 | CCN(Cc1ccccc1)Cc1nnnn1Cc1ccccc1 | inactive
29 | Cc1ccc2nsnc2c1S(=O)(=O)N(Cc1ccco1)Cc1cc2cccc(C)c2[nH]c1=O | inactive
30 | CCOc1ccc2[nH]c(=O)c(CN(Cc3nnnn3Cc3ccco3)C3CCCCC3)cc2c1 | inactive
31 | Cc1ccc2[nH]c(=O)c(CN(Cc3cccs3)Cc3nnnn3Cc3ccccc3)cc2c1 | inactive
32 | Cc1ccc(-n2ncc(C#N)c2/N=C/N2CCCCCC2)cc1 | inactive
33 | O=C1OCCC1Sc1nc2ccccc2n1Cc1ccccc1 (stereo not given) | inactive
34 | CCOC(=O)c1ccc(NS(=O)(=O)c2ccc3oc(=O)[nH]c3c2)cc1 | inactive
35 | Cn1c(=O)oc2cc(S(=O)(=O)Nc3cccc(C(=O)O)c3)ccc21 | inactive
36 | COC(=O)c1sc(NC(=O)c2ccc(Cn3cc(Cl)cn3)o2)c(C#N)c1C | inactive
37 | CCOc1ccc(/C=C2\SC(=S)N(CCC(=O)O)C2=O)cc1 | inactive
38 | Cc1ccc(OCCSc2nnc(-c3ccncc3)n2C)cc1 | inactive
39 | CC(Oc1cccc2cccnc12)C(=O)N/N=C/c1ccc2c(c1)OCO2 (stereo not given) | inactive
40 | COc1cc(NC(=O)c2noc3c2CCC3)c(OC)cc1Cl | inactive
41 | O=C(c1cccs1)N1CCN(C/C=C/c2ccccc2)CC1 | inactive
42 | c1ccc2c(c1)NCC1CCCN21 (stereo not given) | inactive
43 | COc1ccccc1NC(=O)c1oc2ccc(C)cc2c1C | inactive
44 | Cc1nnc(-c2cnn(-c3ccccc3)c2N)n1Cc1cccc(C(F)(F)F)c1 | inactive

Row | SMILES | outcome
45 | CC(C)Oc1ccc(-c2cc(C(=O)NCCN3CCOCC3)c3ccccc3n2)cc1 | inactive
46 | O=C(Nc1ccccc1C(=O)NCC1CCCO1)c1ccccc1 (stereo not given) | inactive
47 | O=C(NCC1CCCO1)c1cc2ccccc2oc1=O (stereo not given) | inactive
48 | O=[N+]([O-])c1ccc(Cl)c(S(=O)(=O)Nc2cccc(S(=O)(=O)NC3=NCCC3)c2)c1 | inactive
49 | CCOC(=O)N1CCC(NC(=O)c2cc3c(C)nc4ccccc4c3o2)CC1 | inactive
50 | CCNC(=S)Nc1cccc(S(=O)(=O)NC2=NCCC2)c1 | inactive
51 | CCOC(=O)N1CCC(NC(=O)c2cc(C(=O)NCc3cccc(Cl)c3)ccc2CO)CC1 | inactive
52 | Cc1ccc2cccc(S(=O)(=O)N3CCN(c4ccccc4F)CC3)c2n1 | inactive
53 | S=C(N/N=C/c1cccs1)NC1CC2CCC1C2 (stereo not given) | inactive
54 | CC1=C(C(=O)OC(C)C)C(c2ccc(Br)s2)NC(=O)N1C (stereo not given) | inactive
55 | COC(=O)Nc1ccc(C)c2nsnc12 | inactive
56 | COc1ccccc1Cn1c(-c2ccccc2OC)nc2ccccc21 | inactive
57 | CCOc1ccc2nc(SCC(=O)c3cccs3)sc2c1 | inactive
58 | CCOC(=O)C1CCN(S(=O)(=O)c2cccc(-c3cn4cccnc4n3)c2)CC1 | inactive
59 | O=C(Nc1cnn(Cc2ccc(Cl)c(Cl)c2)c1)c1nc2ncccn2n1 | inactive
60 | CCN(CC)S(=O)(=O)c1ccc(/C=C/C(=O)Nc2ccc(N3CCOCC3)cc2)cc1 | inactive
61 | O=C1CC(N2CCOCC2)C(=O)N1c1ccc(Cl)cc1 (stereo not given) | inactive
62 | CC(Sc1nnc(C2CC2)n1C)C(=O)Nc1ccc(N2CCOCC2)cc1 (stereo not given) | inactive
63 | Cn1c(-c2ccccc2)cnc1SCC(N)=O | inactive
64 | COc1nc(N(c2ccccc2)c2ccccc2)nc(-n2ccnc2)n1 | inactive
65 | C(=N\n1cnnc1)/c1ccc2ncccc2c1 | inactive
66 | CC(C)OC(=O)CSc1nnc(-c2ccccn2)n1-c1ccccc1 | inactive

Row | SMILES | outcome
67 | C/C(CC1CC2=C(CC1(C)C)C(C)(C)CCC2)=N\NC(N)=S (stereo not given) | inactive
68 | Cc1ccc(NC(=S)NNc2ncc(C(F)(F)F)cc2Cl)cc1 | inactive
69 | Cc1nc(NC(=O)COC(=O)CCS(=O)(=O)c2ccccc2Cl)c(Cl)cc1Cl | inactive
70 | O=c1c2cnn(-c3ccccc3Cl)c2ncn1Cc1cccnc1 | inactive
71 | CC1=CC(C)C2C(=O)N(CCCN(C)C)C(=O)C2C1 (stereo not given) | inactive
72 | COc1ccc(Nc2nc(N)nc(CSC(=S)N3CCN(c4ccccc4)CC3)n2)cc1 | inactive
73 | Cc1nc(C)c(C(=O)OCC(=O)Nc2ccc(C)c(C)c2)s1 | inactive
74 | O=C(N/N=C/C1CC=CCC1)c1ccccc1O (stereo not given) | inactive
75 | O=C(Cn1cc2c(n1)CCCC2)N1CCCc2ccccc21 | inactive
76 | Cc1onc(-c2ccccc2)c1C(=O)N1CCCc2ccccc21 | inactive
77 | CCc1cccc(CC)c1-n1c(SCC(=O)N2CCCc3ccccc32)nc(O)cc1=O | inactive
78 | O=C(Cn1ncc2c(=O)oc3ccccc3c21)N1CCCc2ccccc21 | inactive
79 | Cc1nnc(SCC(=O)NCc2cccs2)[nH]c1=O | inactive
80 | COc1ccc(C(CNCC(=O)Nc2ccccc2F)N(C)C)cc1 (stereo not given) | inactive
81 | O=[N+]([O-])/C(C(Cl)=C(Cl)Cl)=C(/NC1CC1)Sc1ccccc1 | inactive
82 | O=C1CCCN1c1ccc(S(=O)(=O)N2CCC(c3ccccc3)CC2)cc1 | inactive
83 | N#C/C(=C/c1cc(Br)cs1)C(=O)NCC1CCCO1 (stereo not given) | inactive
84 | Cc1ccc(Cl)cc1N1CCN(C(=O)Cc2cn(C)c3ccccc23)CC1 | inactive
85 | O=C(COc1ccc(Cl)cc1)N1CCN(S(=O)(=O)c2ccc(Cl)cc2)CC1 | inactive
86 | CC(C)Cn1nc(NC(=O)C(C)(C)C)c2cc3ccccc3nc21 | inactive
87 | Cc1ccc(C(=O)NNS(=O)(=O)c2ccc(F)cc2)cc1 | inactive
88 | O=C(CN1CCN(c2ccccc2O)CC1)Nc1ccc2c(c1)CCC2 | inactive

Row | SMILES | outcome
89 | O=[N+]([O-])c1ccc(NCCCNS(=O)(=O)c2ccc(Cl)cc2)c(Cl)c1 | inactive
90 | COc1cc([N+](=O)[O-])c(N2CCOCC2)c([N+](=O)[O-])c1OC | inactive
91 | O=S(=O)(NCC1CCCO1)c1cc(Br)c(Br)s1 (stereo not given) | inactive
92 | CCCOC(=O)/C(C(N)=NCc1ccccc1)=C(\O)OCCC | inactive
93 | O=C1CCCC2=C1C(c1cccs1)n1ncnc1N2 (stereo not given) | inactive
94 | Cc1cc(C)n2nc(SCC(=O)Nc3ccc(F)cc3)nc2n1 | inactive
95 | Cc1nnc(NCCc2ccccc2)n(N)c1=O | inactive
96 | O=C(CCOc1ccccc1)NCC(c1ccco1)N1CCCCC1 (stereo not given) | inactive
97 | O=C(NCC(c1ccco1)N1CCCC1)c1cccc(S(=O)(=O)N2CCCCC2)c1 (stereo not given) | inactive
98 | Nc1nc(Nc2ccccc2)sc1C(=O)c1ccccc1 | inactive
99 | COCCN(Cc1cc2ccccc2[nH]c1=O)C(=O)c1ccccc1OC | inactive
100 | CCc1ccc2c(c1)cc(C)c1nnc(SCC(=O)Nc3cc(OC)c(OC)cc3C(=O)O)n12 | inactive
101 | C=CCOc1ccc(Br)cc1/C=N/O | inactive
102 | Cc1cccc(C)c1NC(=O)CS(=O)CC(=O)NC1CCN(Cc2ccccc2)CC1 (stereo not given) | inactive [at 50 µM]
103 | CCOC(=O)CC(=O)CSc1ncc(C(=O)OCC)c(N)n1 | inactive
104 | CCOC(=O)c1ccc(-n2ncc(C(=O)OCC)c2N)cc1 | inactive
105 | COc1ccc2cc(C3(C)NC(=O)N(CC(=O)Nc4c(C)n(C)n(-c5ccccc5)c4=O)C3=O)ccc2c1 (stereo not given) | inactive
106 | O=S(=O)(/C=C/c1ccccc1)N1CCN(c2ccc(F)cc2)CC1 | inactive
107 | CC(=O)Nc1cccc(C(=O)NC(C)c2ccc(S(N)(=O)=O)cc2)c1 (stereo not given) | inactive
108 | CCCN(CCC)CCCNc1ccc2nnc(-c3ccc(F)cc3)n2n1 | inactive
109 | CCOC(=O)C1CCN(C(=O)C2CCN(S(=O)(=O)c3cc(Cl)ccc3Cl)CC2)CC1 | inactive
110 | CCOC(=O)C1CCN(C(=O)c2ccc(OC)cc2OC)CC1 | inactive

From PubChem BioAssay AID1117361 (Southern Research Institute, 2015)
